# Assay results from PubChem BioAssay AID488890 (Southern Research Specialized Biocontainment Screening …, 2010).
# About 1,300 (0.41%) of roughly 320,000 compounds were called active. Another 3% or so got no clear call; they are omitted. The rule behind the calls is not given here. Only a sample is shown. Potency and affinity values are given separately.
# Assay: growth inhibition of non-replicating M. tuberculosis (AID 488890);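 note: plate controls were DMSO cells for no effect and high antibiotic wells for full effect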
# Conditions: Mycobacterium tuberculosis non-replicating, at 25 µM, stronger effect = higher value
row,SMILES,inhibition
1,CCOC(=O)c1cnc(SCc2ccc(C(C)(C)C)cc2)nc1N,14.9%
2,CCOC(=O)C(NC(=O)Nc1ncccn1)(Oc1ccccc1)C(F)(F)F (configuration not stated),-3.5%
3,COc1ccc(N2CCOCC2)c(NC(=O)c2ccc(Br)o2)c1,10%
4,Cc1cc(C)n2[nH]c(=O)c(N=Nc3ccc(S(N)(=O)=O)cc3)c2n1,-1.74%
5,Cc1cc(C(F)(F)F)n2[nH]c(=O)c(N=Nc3ccccc3)c2n1,-0.96%
6,COc1cccc(N=Nc2c(=O)[nH]n3c(C)cc(C)nc23)c1,65.1%
7,Cc1cc(C)n2[nH]c(=O)c(N=Nc3ccccc3)c2n1,-9.77%
8,Cc1ccc(NC(=O)OCCNC(=O)OC(C)C)cc1,13.6%
9,C/C(=C/C(=O)O)C(=O)Nc1cccc(C(F)(F)F)c1,37.8%
10,COc1cc(/C=C/c2ccc3cccc([N+](=O)[O-])c3n2)ccc1OCC(=O)O,31.6%
11,CC(=O)Nc1ccc(/C=C/c2ccc3c([N+](=O)[O-])cccc3n2)cc1,10.1%
12,CN1/C(=C\C(=O)COC(=O)c2ccc(O)cc2)C(C)(C)c2ccccc21,57.9%
13,CN1/C(=C\C(=O)COc2ccc3c(c2)OCO3)C(C)(C)c2ccccc21,43%
14,CN1/C(=C\C(=O)COC(=O)CN2C(=O)C3CC=CCC3C2=O)C(C)(C)c2ccccc21 (configuration not stated),19.7%
15,CN1/C(=C\C(=O)COC(=O)c2ccco2)C(C)(C)c2ccccc21,64.9%
16,COC(=O)c1ccccc1NC(=O)COc1ccc2c(c1)OCO2,70.5%
17,O=C(N/N=C/c1c[nH]c2ccccc12)C1CC(=O)N(c2ccccc2)C1 (configuration not stated),12.1%
18,Cc1cc(C(=O)COc2ccc(F)cc2Br)c(C)n1C,11.3%
19,Cc1cc(C(=O)COC(=O)c2cccnc2Cl)c(C)n1C,7.66%
20,CCN(CC)c1ccc2c(C)c(Cl)c(=O)oc2c1,2.25%
21,CCN(CC)c1ccc2c(Cl)cc(=O)oc2c1,11.8%
22,Cc1cc(C)cc(OCC(=O)Nc2cccc(S(=O)(=O)NC3=NCCC3)c2)c1,5.82%
23,O=C(CNC(=O)c1ccccc1Br)N/N=C/c1cc(Br)ccc1O,17.8%
24,O=C(N/N=C/c1cc(Br)ccc1O)Nc1ccccc1,14.3%

row,SMILES,inhibition
1,COC(=O)N/N=C/c1cc(Br)ccc1O,27.7%
2,O=C(N/N=C/c1cc(Br)ccc1O)c1ccncc1,63.8%
3,O=C(CNC(=O)c1ccccc1)N/N=C/c1cc(Br)ccc1O,38.3%
4,Oc1ccc(Br)cc1/C=N/NC(=S)NCCc1ccccc1,45.2%
5,COc1cccc(-c2nc(CS(=O)(=O)CC(=O)NCCCN3CCN(C)CC3)c(C)o2)c1,-1.26%
6,C/C(=N\N=C1\NC(=O)C(CC(=O)Nc2ccc(C)c(Cl)c2)S1)C(C)(C)C (configuration not stated),38.8%
7,CCCn1c2c(c(O)c(C(=O)Nc3ccc(OC)cc3)c1=O)CCCC2,11.5%
8,CC1(C(=O)NC(=S)N(CCC#N)Cc2cccnc2)CC1(Cl)Cl (configuration not stated),12.4%
9,Cc1ccc(NC(=O)COC(=O)CC2CC3CCC2C3)cc1S(=O)(=O)N1CCOCC1 (configuration not stated),9.66%
10,COC(=O)CCN1CCN(S(=O)(=O)c2ccccc2Br)CC1,-21.4%
11,O=[N+]([O-])c1ccccc1/C=N/Nc1nc(N2CCCC2)nc(N2CCCC2)n1,18.8%
12,Cc1cc(C)n(-c2ccccc2[N+](=O)[O-])n1,24.1%
13,COc1ccccc1/C=N/Nc1nc(C)cc(C)n1,20.8%
14,COc1ccc(/C=N/Nc2cc(C)nc(N3CCOCC3)n2)c(OC)c1,-23.5%
15,COc1ccccc1/C=N/Nc1cc(C)nc(N2CCOCC2)n1,8.69%
16,COc1ccc(OC)c(/C=N/Nc2cc(C)nc(N3CCOCC3)n2)c1,8.92%
17,Cc1cc(N/N=C/c2ccc(O)cc2O)nc(-c2ccccc2O)n1,0.04%
18,Cc1cc(N/N=C/c2ccc(O)cc2O)nc(N2CCOCC2)n1,6.6%
19,O=C(CSc1ncccc1C(=O)O)NC1CCCCCCC1,-1.94%
20,Cc1cc(C)c(C)c(S(=O)(=O)NC(C(=O)O)C(C)C)c1C (configuration not stated),-1.77%
21,Cc1cc(C)c(NC(=S)N2CCC(N(C)CC3CCCO3)CC2)c(C)c1 (configuration not stated),-2.45%
22,O=C(C[n+]1cccc(Br)c1)c1ccc(-c2ccccc2)cc1,31.7%
23,CCCc1cc(C(=O)N2CCCC(N3CCN(c4ccccc4C)CC3)C2)n(C)n1 (configuration not stated),8.14%
24,COc1ccccc1C(=O)NCCC(=O)Nc1ccc(S(=O)(=O)N2CCC(C)CC2)cc1,27.4%

row,SMILES,inhibition
1,Cc1cccc(C)c1NC(=O)CSc1nnc(Cc2ccccc2)o1,-8.32%
2,CC(=O)Nc1ccc(C(=O)CSc2nnc(Cc3ccccc3)o2)cc1,38.2%
3,Cc1ccc(NC(=O)CSc2nnc(-c3ccco3)o2)cc1,27.5%
4,CCNC(=O)CCSc1nnc(-c2ccco2)o1,-8.15%
5,Cc1ccc(NC(=O)CSc2nnc(Cc3ccccc3)o2)c(C)c1,79.6%
6,Cc1ccc(NC(=O)CCSc2nnc(C)o2)cc1,9.37%
7,O=C(CN1CCN(CCN2C(=O)c3cccc4cccc(c34)C2=O)CC1)c1ccc(F)cc1,79.3%
8,Cc1ccc(NC(=O)C2=NNC(=O)CC2)cc1S(=O)(=O)Nc1ccc(SC(F)F)cc1,6.44%
9,CC1CN(S(=O)(=O)c2cccc(C(=O)OCC(=O)N3CCCCCC3)c2)CC(C)O1 (configuration not stated),-8.29%
10,COc1ccc2c(c1OC)C(=O)N(c1cccc(C)c1)C2,-2.97%
11,O=C(O)Cn1c(SCCOc2ccc(Cl)cc2)nc2ccccc21,1.68%
12,COc1cc(C)c(Cl)cc1S(=O)(=O)NCc1ccccn1,-0.9%
13,O=c1c2[nH]c3ccc(Br)cc3c2ncn1Cc1ccncc1,-8.92%
14,CCOC(=O)c1c(NC(=O)C2Cc3ccccc3C(=O)O2)sc2c1CCCC2 (configuration not stated),-2.64%
15,Cc1ccc(OCC(O)CN2CCN(c3ccccn3)CC2)c(C)c1 (configuration not stated),41.5%
16,Cc1ccc(NC(=O)C2CCCN2C(=O)Oc2ccccc2)c(C)c1 (configuration not stated),-3.45%
17,Cc1c(Cl)cccc1NC(=O)NCc1ccccn1,-10.1%
18,Clc1cccc(-c2ccc(CNCCCN3CCOCC3)o2)c1,-19.7%
19,COc1ccc(-c2ccc(CNCc3ccccn3)o2)cc1Cl,78.7%
20,O=C(NCc1ccccn1)Nc1ccc(F)c(Cl)c1,-1.66%
21,O=C(Nc1nccs1)c1ccc(-c2ccc(F)c(Cl)c2)o1,29.7%
22,Cc1c(C(=O)NCc2ccccn2)oc2c(Cl)cccc12,15.1%
23,Clc1ccc(-c2ccc(CNCC3CCCO3)o2)cc1 (configuration not stated),72.6%
24,O=C(NCc1ccccn1)c1cc(-c2ccc(Cl)cc2)oc1C(F)(F)F,10.7%
